Entries with a potency or affinity are not part of this list. Calls of active or inactive are those of the source. No rule for the calls is given here.
Assay: THP-1 cell cytotoxicity, dose response, cytotoxicity control, set 3 (AID 504852)
Conditions: THP-1 cell viability, cytotoxicity CC50; series mostly up to 100 µM
With `CC(C)CCNC(=O)CSc1nc2c(c(=O)[nH]1)CCC2` the outcome was “inactive”.
In the case of `COc1cccc(NC(=O)CSc2nc3c(c(=O)[nH]2)CCC3)c1`, the outcome is reported as “inactive”.
With `O=C(CSc1ncccn1)NC1CCCCC1` the outcome was “inactive”.
In the case of `Cc1nc(SCC(N)=O)[nH]c(=O)c1C`, the outcome is reported as “inactive”.
For `Cc1ccc(NC(=O)CSc2nc3ccccc3c(=O)[nH]2)cc1Cl`, the outcome was “inactive”.
In the case of `CCC(Sc1nc2ccccc2c(=O)[nH]1)C(=O)Nc1cccc(OC)c1` (stereo unspecified), the outcome is reported as “inactive”.
With `Cn1c(SCC(=O)NC2CCCCC2)nc2ccccc2c1=O` the outcome was “inactive”.
With `O=C(CSc1nc2c(c(=O)[nH]1)CCC2)NC1CCCCC1` the outcome was “inactive”.
With `Cc1c[nH]c(=S)[nH]c1=O` the outcome was “inactive”.
For `NC(=O)CSc1nc2ccccc2c(=O)[nH]1`, the outcome was “inactive”.
In the case of `CC(C)NC(=O)CSc1nc2ccccc2c(=O)[nH]1`, the outcome is reported as “inactive”.
For `CCSc1nc(C)c(C)c(=O)[nH]1`, the outcome was “inactive”.
In the case of `O=C(CSc1nc2ccccc2c(=O)[nH]1)NC1CCCCC1`, the outcome is reported as “inactive”.
In the case of `O=c1[nH]c(=S)[nH]c2ccccc12`, the outcome is reported as “inactive”.
With `Nc1cc(=O)[nH]c(SCC(=O)NC2CCCCC2)n1` the outcome was “inactive”.
For `O=C(CSc1nc2ccccc2c(=O)[nH]1)NC1CCCC1`, the outcome was “inactive”.
With `Cc1cc(=O)[nH]c(=S)[nH]1` the outcome was “inactive”.
In the case of `CN(C)C(=O)CSc1nc2ccccc2c(=O)[nH]1`, the outcome is reported as “inactive”.
With `Cc1[nH]c(=S)[nH]c(=O)c1C` the outcome was “inactive”.
In the case of `O=c1[nH]c(SCc2ccccc2Cl)nc2c1CCCC2`, the outcome is reported as “inactive”.
In the case of `Cc1cc(=O)[nH]c(SCC(=O)NC2CCCCC2)n1`, the outcome is reported as “inactive”.
In the case of `COc1ccc(NC(=O)CSc2nc3ccccc3c(=O)[nH]2)cc1`, the outcome is reported as “inactive”.
For `Cc1nc(SCc2ccccc2Cl)[nH]c(=O)c1C`, the outcome was “inactive”.
With `Cc1cnc(SCC(=O)NC2CCCCC2)[nH]c1=O` the outcome was “inactive”.
In the case of `O=C(CSc1nc2ccccc2c(=O)[nH]1)N1CCOCC1`, the outcome is reported as “inactive”.
With `Cc1nc(SCC(=O)NC2CCCC2)[nH]c(=O)c1C` the outcome was “inactive”.
For `CCOC(=O)CSc1nc(C)c(C)c(=O)[nH]1`, the outcome was “inactive”.
With `CN1CCC(NC(=O)CSc2nc3ccccc3c(=O)[nH]2)CC1` the outcome was “inactive”.
In the case of `Cc1nc(SCC(=O)NCCC(C)C)[nH]c(=O)c1C`, the outcome is reported as “inactive”.
For `O=C(CSc1nccc(=O)[nH]1)NC1CCCCC1`, the outcome was “inactive”.
In the case of `CCC(Sc1nc2c(c(=O)[nH]1)CCC2)C(=O)Nc1cccc(OC)c1` (stereo unspecified), the outcome is reported as “inactive”.

— PubChem BioAssay AID504852 (Southern Research Specialized Biocontainment Screening …, 2011)
